Holding throughout (assay): yeast three-hybrid, YBZ-1, SC-Leu-His + 0.5 mM 3-AT, 4 days
What all share (settings): tags: N-Gal4 AD-HA kept; label: inside an RPR1-promoter hybrid RNA with tandem MS2 sites; ssRNA

The target of test [1] is PUM1 PUF domain R5-RFK (Homo sapiens, UniProt Q14671 828-1176, C1007R;R1008F;Q1011K). An outline of the steps:
(§1)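 The interaction score is the log change in variant frequency from input to selection. Scores were computed in log2 with a pseudocount of 1 for absent variants, using Illumina sequencing of PCR-amplified repeat regions. The input came from four days on SC-Leu and the selection from four days on SC-Leu-His + 0.5 mM 3-AT. The cells were strain YBZ-1 (LexA–MS2 coat fusion, HIS3 reporter) co-expressing Pumilio-1 PUF domain libraries and matching RNA elements from a centromeric plasmid.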

In test [2] the target is PUM1 PUF domain R7-RRC (Homo sapiens, UniProt Q14671 828-1176, S1079R;N1080R;E1083C). An outline of the steps:
as §1

Test [3] concerns the target PUM1 PUF domain R8-TWK (Homo sapiens, UniProt Q14671 828-1176, N1122T;Y1123W;Q1126K). An outline of the steps:
as §1

The target of test [4] is PUM1 PUF domain R8-LYW (Homo sapiens, UniProt Q14671 828-1176, N1122L;Q1126W). An outline of the steps:
as §1

Test [5] addresses PUM1 PUF domain R8-RYD (Homo sapiens, UniProt Q14671 828-1176, N1122R;Q1126D). An outline of the steps:
as §1

Test [6] has as its target PUM1 PUF domain R8-LHR (Homo sapiens, UniProt Q14671 828-1176, N1122L;Y1123H;Q1126R). In a few lines: as §1
Test [7] concerns the target PUM1 PUF domain R8-DYC (Homo sapiens, UniProt Q14671 828-1176, N1122D;Q1126C). In a few lines: as §1
Test [8] has as its target T1, PUM1 PUF domain R6-HFR (Homo sapiens, UniProt Q14671 828-1176, N1043H;Y1044F;Q1047R).
T1 sequence: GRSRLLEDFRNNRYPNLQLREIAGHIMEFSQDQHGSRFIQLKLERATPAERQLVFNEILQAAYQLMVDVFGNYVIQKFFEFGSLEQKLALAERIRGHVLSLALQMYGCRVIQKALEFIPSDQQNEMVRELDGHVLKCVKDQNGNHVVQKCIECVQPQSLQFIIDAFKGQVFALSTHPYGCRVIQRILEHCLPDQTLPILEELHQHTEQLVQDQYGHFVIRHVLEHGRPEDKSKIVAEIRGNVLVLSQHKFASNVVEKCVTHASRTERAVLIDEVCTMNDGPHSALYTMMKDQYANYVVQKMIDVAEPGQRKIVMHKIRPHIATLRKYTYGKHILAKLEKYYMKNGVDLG
In a few lines: as §1

The target of test [9] is T2, PUM1 PUF domain R6-KWK (Homo sapiens, UniProt Q14671 828-1176, N1043K;Y1044W;Q1047K).
T2 sequence: T1 sequence with H216K, F217W, R220K
In a few lines: as §1

Test [10] addresses PUM1 PUF domain R5-CHM (Homo sapiens, UniProt Q14671 828-1176, R1008H;Q1011M). An outline of the steps: as §1
For test [11], the target named is T3, PUM1 PUF domain R6-IFS (Homo sapiens, UniProt Q14671 828-1176, N1043I;Y1044F;Q1047S).
T3 sequence: T1 sequence with H216I, R220S
An outline of the steps: as §1

Test [12] has as its target T4, PUM1 PUF domain R6-AWG (Homo sapiens, UniProt Q14671 828-1176, N1043A;Y1044W;Q1047G).
T4 sequence: T1 sequence with H216A, F217W, R220G
An outline of the steps:
as §1

Test [13] deals with PUM1 PUF domain R1-GGQ (Homo sapiens, UniProt Q14671 828-1176, S863G;R864G). In a few lines: as §1
Test [14] concerns the target PUM1 PUF domain R1-YLR (Homo sapiens, UniProt Q14671 828-1176, S863Y;R864L;Q867R). In a few lines:
as §1

In test [15] the target is PUM1 PUF domain R3-WCL (Homo sapiens, UniProt Q14671 828-1176, C935W;R936C;Q939L). An outline of the steps: as §1
For test [16], the target named is PUM1 PUF domain R3-RIG (Homo sapiens, UniProt Q14671 828-1176, C935R;R936I;Q939G). An outline of the steps: as §1

Numbering of substitutions follows the chain as printed.

Chain of PUM1 PUF domain R8-TWK (Q14671 828-1176 N1122T/Y1123W/Q1126K): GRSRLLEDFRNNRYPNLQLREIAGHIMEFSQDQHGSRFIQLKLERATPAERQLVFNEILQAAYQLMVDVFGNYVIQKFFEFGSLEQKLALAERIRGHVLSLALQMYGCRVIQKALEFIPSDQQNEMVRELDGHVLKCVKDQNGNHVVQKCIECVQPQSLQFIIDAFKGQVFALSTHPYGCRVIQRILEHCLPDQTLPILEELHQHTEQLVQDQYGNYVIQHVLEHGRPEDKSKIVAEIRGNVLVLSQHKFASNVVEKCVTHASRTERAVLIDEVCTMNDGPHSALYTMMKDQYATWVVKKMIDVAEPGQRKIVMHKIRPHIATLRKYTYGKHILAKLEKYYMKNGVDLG

Take “GGCUAGAACUAGUGGAUCCCCCGGCGCCCGGCGGCUCGAGCCCGGGUAAGUGUUAAUAGUCUGCAUGCCGCCGGGCGCCAUGCCUGCAGGUCGACUCUAGAAAACAUG”: in test [1], the binding signal was 5.38 log2 enrichment (interaction score).
The same measure, in the same setting: the same measure for “GGCUAGAACUAGUGGAUCCCCCGGCGCCCGGCGGCUCGAGCCCGGGUAAGUGUCAAUAGUCUGCAUGCCGCCGGGCGCCAUGCCUGCAGGUCGACUCUAGAAAACAUG”: 5.3 log2 enrichment (interaction score).
On to “GGCUAGAACUAGUGGAUCCCCCGGCGCCCGGCGGCUCGAGCCCGGGUAAGUUUAAAUAGUCUGCAUGCCGCCGGGCGCCAUGCCUGCAGGUCGACUCUAGAAAACAUG”, for which the binding signal in [2] is 4.95 log2 enrichment (interaction score).
For the sequence “GGCUAGAACUAGUGGAUCCCCCGGCGCCCGGCGGCUCGAGCCCGGGUAAGCGUAAAUAGUCUGCAUGCCGCCGGGCGCCAUGCCUGCAGGUCGACUCUAGAAAACAUG”, the binding signal in test [3] is 2.23 log2 enrichment (interaction score); in test [4], 3.09 log2 enrichment (interaction score); in test [5], 4.23 log2 enrichment (interaction score); in test [6], 4.05 log2 enrichment (interaction score); in test [7], 4.43 log2 enrichment (interaction score).
On to “GGCUAGAACUAGUGGAUCCCCCGGCGCCCGGCGGCUCGAGCCCGGGUAAGUGUAAAUAGUCUGCAUGCCGCCGGGCGCCAUGCCUGCAGGUCGACUCUAGAAAACAUG”, for which the binding signal in test [3] was 5.8 log2 enrichment (interaction score); in [8] it was 6.79 log2 enrichment (interaction score); in test [9] it was 4.71 log2 enrichment (interaction score); in test [4], 2.44 log2 enrichment (interaction score); in [6], 2.47 log2 enrichment (interaction score); in test [1] it was 4.34 log2 enrichment (interaction score). Moreover, the binding signal in test [10] was 2.96 log2 enrichment (interaction score).
Take “GGCUAGAACUAGUGGAUCCCCCGGCGCCCGGCGGCUCGAGCCCGGGUAAGUGAAAAUAGUCUGCAUGCCGCCGGGCGCCAUGCCUGCAGGUCGACUCUAGAAAACAUG”: the binding signal in test [11] is 5.65 log2 enrichment (interaction score); in test [12], 2.57 log2 enrichment (interaction score).
Regarding “GGCUAGAACUAGUGGAUCCCCCGGCGCCCGGCGGCUCGAGCCCGGGUAAGUGUAAAUUGUCUGCAUGCCGCCGGGCGCCAUGCCUGCAGGUCGACUCUAGAAAACAUG”, the binding signal in test [13] was 2.33 log2 enrichment (interaction score); in test [14], 5.29 log2 enrichment (interaction score).
Take “GGCUAGAACUAGUGGAUCCCCCGGCGCCCGGCGGCUCGAGCCCGGGUAAGUGUAAGUAGUCUGCAUGCCGCCGGGCGCCAUGCCUGCAGGUCGACUCUAGAAAACAUG”: the binding signal is 3.36 log2 enrichment (interaction score) in [15] and 3.19 log2 enrichment (interaction score) in [16].

The record behind these values is PMC8384837, “Expanding the binding specificity for RNA recognition by a PUF domain”.
